{
  "source": "PubChem BioAssay (Tox21)",
  "note": "“And” between values parts separate entries of the source, which are not always exact repeats. Identical values can stand only once. Results filed as inconclusive are left out. The source made the active and inactive calls. Calls follow the shape of the dose curve; as a rule, active = well fitted cell-killing curve with a large enough effect in the repeat runs; inconclusive = weak or mixed curves, or effect the other way; inactive = flat fitted curve, though single readings scatter. % is scaled to controls: 0 for no effect and ±100 for the full control effect; potency is read from the fitted curve at half-maximal effect.",
  "data": [
    {"assay": "cAMP Responsive Elements (CRE) small molecule antagonists, cell-based qHTS assay: qHTS cell viability counter screen (AID 2060913); also: nearly all actives have a fitted effect of over 40% in size", "details": "CRE-bla HEK293T viability, CellTiter-Glo luminescence, 5 h; series mostly up to 92.4 µM; viability change, negative = cytotoxic: at the top concentration", "summary_of_the_method": "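Steps: cells plated and held 18 hrs at 37 C/5% CO2; compounds and NKH477 (0.25 uM final) added; 3 hrs incubation; reporter substrate read; CellTiter-Glo added to measure cytotoxicity by luminescence.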", "values": [
      {"smiles": "S=C1NC=NC2N=CNC12", "note": "(stereo not given)", "Potency": "3.06 µM (active)"},
      {"smiles": "Cc1ccc2c(c1)C(=O)OC2=O", "Potency": "inactive"},
      {"smiles": "CCN(CCCc1ccccc1)CCCc1ccccc1", "viability change, negative = cytotoxic": "-0.185% [at 42.5 µM] (inactive)"},
      {"smiles": "COc1ccnc(CS(=O)c2nc3ccc(OC(F)F)cc3[nH]2)c1OC", "note": "(stereo not given)", "viability change, negative = cytotoxic": "6% [at 42.5 µM] (inactive)"},
      {"smiles": "COc1cc2c(cc1OC)C(=O)CC2", "viability change, negative = cytotoxic": "1.55% [at 42.5 µM] (inactive)"},
      {"smiles": "O=C1c2cccc(O)c2C(=O)c2c(O)cc(CO)cc21", "viability change, negative = cytotoxic": "-11.5% (inactive)"},
      {"smiles": "COC(=O)Nc1ccc(Cl)c(Cl)c1", "viability change, negative = cytotoxic": "-10.1% (inactive)"},
      {"smiles": "ClC/C=C/CCl", "Potency": "inactive"},
      {"smiles": "CC(C)Cc1ccc(C(C)C(=O)O)cc1", "note": "(stereo not given)", "Potency": "inactive"},
      {"smiles": "C=CC(=O)OCC(Br)CBr", "note": "(stereo not given)", "viability change, negative = cytotoxic": "-6.62% (inactive)"},
      {"smiles": "NCC(=O)O", "viability change, negative = cytotoxic": "-2.51% [at 18.9 µM] (inactive)"},
      {"smiles": "CCCCCCCCCCc1ccccc1", "viability change, negative = cytotoxic": "-0.592% (inactive)"},
      {"smiles": "CC(C(=O)O)c1ccc(CC2CCCC2=O)cc1", "note": "(stereo not given)", "viability change, negative = cytotoxic": "-2.16% [at 42.5 µM] (inactive)"},
      {"smiles": "C1CCCCCCCCCCC1", "viability change, negative = cytotoxic": "3.07% [at 18.9 µM] (inactive)"},
      {"smiles": "Cc1ccc2c(ccc3ccccc32)c1", "viability change, negative = cytotoxic": "5.35% (inactive)"},
      {"smiles": "CCCOC(=O)c1ccc(O)cc1", "viability change, negative = cytotoxic": "2.88% (inactive)"},
      {"smiles": "CC1CCCNC1", "note": "(stereo not given)", "viability change, negative = cytotoxic": "-8.1% (inactive)"},
      {"smiles": "CCOC(C)(C)C", "viability change, negative = cytotoxic": "6.98% (inactive)"},
      {"smiles": "CN(C)CCC(c1ccccc1)c1ccccn1", "note": "(stereo not given)", "Potency": "inactive"},
      {"smiles": "CC(C)NC(=O)c1ccccc1N", "viability change, negative = cytotoxic": "0.608% (inactive)"},
      {"smiles": "CC1=CCCC(C)(C)C12CCC(C)O2", "note": "(stereo not given)", "viability change, negative = cytotoxic": "1.95% (inactive)"},
      {"smiles": "CC(C)CC(O)Cc1ccccc1", "note": "(stereo not given)", "viability change, negative = cytotoxic": "7.51% (inactive)"},
      {"smiles": "Cc1oc(=O)oc1COC(=O)[C@@H]1N2C(=O)[C@@H](NC(=O)[C@H](N)c3ccccc3)[C@H]2SC1(C)C", "viability change, negative = cytotoxic": "-0.337% [at 42.5 µM] (inactive)"},
      {"smiles": "O=C(Cl)c1cccc(C(=O)Cl)c1", "Potency": "inactive"},
      {"smiles": "O=C(O)c1ccc2cc(O)ccc2c1", "viability change, negative = cytotoxic": "0.0439% (inactive)"},
      {"smiles": "C=C(C)C1CCC(C)CC1O", "note": "(stereo not given)", "viability change, negative = cytotoxic": "1.4% (inactive)"},
      {"smiles": "Cc1cc2cc3c(C)cc(=O)oc3c(C)c2o1", "viability change, negative = cytotoxic": "7.45% [at 42.5 µM] (inactive)"},
      {"smiles": "NCCCN(CCO)CCO", "viability change, negative = cytotoxic": "-1.28% (inactive)"},
      {"smiles": "CCO[Si](CCCSSSSCCC[Si](OCC)(OCC)OCC)(OCC)OCC", "viability change, negative = cytotoxic": "6.76% (inactive)"},
      {"smiles": "CN1[C@@H]2CC[C@H]1CC(OC(=O)c1c[nH]c3ccccc13)C2", "note": "(stereo not given in full)", "viability change, negative = cytotoxic": "-1.48% [at 42.5 µM] (inactive)"},
      {"smiles": "Cc1c(C)n(CCN(C)C)c2ccc(C(=O)OCCN(C)C)cc12", "viability change, negative = cytotoxic": "-0.195% [at 42.5 µM] (inactive)"},
      {"smiles": "CCCCNC(=O)NCCCC", "viability change, negative = cytotoxic": "-3.56% (inactive)"},
      {"smiles": "CCCCCCCCCCCCc1ccccc1O", "Potency": "53.8 µM (active) and 32 µM (active)"},
      {"smiles": "O=C1c2ccccc2C(=O)c2c1ccc(O)c2O", "viability change, negative = cytotoxic": "3.63% [at 42.5 µM] (inactive)"},
      {"smiles": "N#CCCCC(C#N)CCC#N", "note": "(stereo not given)", "viability change, negative = cytotoxic": "-0.612% (inactive)"},
      {"smiles": "CC1(C)CC(O)CC(C)(C)N1[O]", "viability change, negative = cytotoxic": "-1.94% (inactive)"},
      {"smiles": "Nc1nc(CC(=O)O)cs1", "viability change, negative = cytotoxic": "-7.47% (inactive)"},
      {"smiles": "Cc1nc(-c2ccccn2)ncc1C(=O)Nn1cc(C)c2cc(F)ccc21", "viability change, negative = cytotoxic": "-8.68% (inactive)"},
      {"smiles": "CCNCCO", "viability change, negative = cytotoxic": "-0.256% (inactive)"},
      {"smiles": "CC1(C)[C@@H]2CC[C@@]1(C)C(=O)C2", "Potency": "inactive"}
    ]}
  ]
}
